# Measured values reported in the supplement of paper PMC9254222.
# In all, about 1,100 compounds were measured (“Renilla luciferase signal (cell health) relative to plate median”: median about 0.97, highest 2% from about 1.6 on). The sample as a whole holds a higher share of the highest values than the screen did.
# Test system: HEK293T (UBE3A T485A transfected, BAR Wnt reporter)
# Test: Renilla luciferase signal (cell health) relative to plate median (fold (linear ratio)); higher = higher Renilla signal
# Details: 24 h
# How it was run: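 Chemicals at 0.01–100 uM were left on transfected HEK293T cells for 24 h, after a four-hour wait following transfection. The cells held a BAR firefly luciferase Wnt reporter, TK-Renilla and an expression plasmid. Wnt activity, as the firefly/Renilla ratio from a Dual-Glo luciferase readout, and cell health, as raw Renilla, were median-centred within each plate. Results average four biological replicates.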
SMILES,Renilla luciferase signal (concentration: 0.1 uM),Renilla luciferase signal (concentration: 1 uM),Renilla luciferase signal (concentration: 10 uM),Renilla luciferase signal (concentration: 100 uM),Renilla luciferase signal (concentration: 0.01 uM)
CC(C)CC(C=O)NC(=O)C(CC(C)C)NC(=O)C(CC(C)C)NC(=O)OCc1ccccc1 (stereo not drawn),0.675,0.0628,0.00775,0.00453,0.694
CN(C)c1ccc(C(=C2C=CC(=[N+](C)C)C=C2)c2ccc(N(C)C)cc2)cc1.[Cl-] [Gentian Violet],0.155,0.0242,0.0245,0.0226,–
Cc1ccc(C(C)C)cc1 [p-Cymene],1.03,0.949,1.11,1.51,–
Oc1cc2ccccc2c2ccccc12 [9-Phenanthrol],1.08,1.05,1.01,0.0207,–
CC(=O)c1ccccc1 [Acetophenone],0.867,0.964,0.94,1.11,–
NC(=O)N(O)[C@@H]1C=C[C@H](Oc2cccc(Oc3ccc(F)cc3)c2)C1,1.08,0.968,1.14,0.801,–
O=C([O-])c1ccc2c(c1)nc(C(=O)NC1CCN(C3CC3)CC1)n2Cc1cc(-c2ccc(Cl)s2)on1.[Na+],0.987,0.823,0.947,0.531,–
COCCO [2-Methoxyethanol],1.02,0.98,0.983,1.53,1.12
O=C(CCCCCCCCc1cccnc1)N1CCC(C=C(c2ccccc2)c2ccccc2)CC1,0.898,0.875,0.939,0.0905,–
OC[C@H]1O[C@@H]2O[C@H]3[C@H](O)[C@@H](O)[C@@H](O[C@H]4[C@H](O)[C@@H](O)[C@@H](O[C@H]5[C@H](O)[C@@H](O)[C@@H](O[C@H]6[C@H](O)[C@@H](O)[C@@H](O[C@H]7[C@H](O)[C@@H](O)[C@@H](O[C@H]1[C@H](O)[C@H]2O)O[C@@H]7CO)O[C@@H]6CO)O[C@@H]5CO)O[C@@H]4CO)O[C@@H]3CO [alpha-Cyclodextrin],1.12,1.05,1.05,1.77,–
Cc1nc(C)nc(N2C[C@@H](C)N(c3ccnc([C@@H](C)O)n3)[C@@H](C)C2)n1,0.951,1.05,1.15,1.28,–
O=C(O)Cc1cc(I)c(Oc2ccc(O)c(I)c2)c(I)c1 [Tiratricol],0.92,1.07,0.852,0.382,–
CCN(CC)CCNc1ccc(CNC=O)c2sc3ccc(OC)cc3c(=O)c12,0.886,0.626,0.193,0.0173,–
Cc1oc(-c2ccccc2)nc1CCOc1cccc2c1ccn2CCC(=O)O,0.873,0.846,0.748,0.478,–
CCCCCCCCCC(=O)O [Decanoic acid],0.743,0.768,0.634,0.979,–
O=C(O)CC(O)C(=O)O (stereo not drawn) [Malic acid],1.33,1.26,1.32,1.29,–
CCCCCCCCCCCCCCCCOS(=O)(=O)[O-].[Na+] [Sodium hexyldecyl sulfate],1.11,1.05,1.11,0.434,–

SMILES,Renilla luciferase signal (concentration: 0.1 uM),Renilla luciferase signal (concentration: 1 uM),Renilla luciferase signal (concentration: 10 uM),Renilla luciferase signal (concentration: 100 uM),Renilla luciferase signal (concentration: 0.01 uM)
CCSC(=O)N(CC(C)C)CC(C)C [Butylate],1.15,1.07,1.09,1.59,1.09
CCCCCC(=O)O [Hexanoic acid],1.26,1.16,1.24,1.41,–
NC(CCCP(=O)(O)O)C(=O)O (racemic),0.901,1.22,1.06,2.45,0.767
CCN(CC)C(=O)c1cccc(C)c1,0.897,0.949,0.847,1.79,0.895
"CC(C)c1cccc(C(C)C)c1 [1,3-Diisopropylbenzene]",1.12,1.28,1.17,1.7,–
COC(=O)c1ccc(C(=O)OC)cc1 [Dimethyl terephthalate],0.95,1.09,1.01,1.36,–
O=C1CCC(N2C(=O)c3ccccc3C2=O)C(=O)N1 (stereo not drawn) [Thalidomide],0.78,0.818,0.85,0.675,–
O=C(O)c1cccc(C[C@@H]2COc3ccc(OCc4nc5cc(F)ccc5s4)cc3[C@@H]2O)c1,1.04,1.05,1.17,0.94,–
Cn1c(=O)c2[nH]cnc2n(C)c1=O [Theophylline],0.944,0.973,0.911,1.09,–
COc1cc(C(C)C)c2c(c1)S(=O)(=O)N(COc1cc(=O)n3cccc(OCCN4CCCCC4)c3n1)C2=O,1.26,1.3,1.21,0.497,–
Cc1occc(=O)c1O [Maltol],0.895,0.982,0.967,1.11,–
O=C(O)c1ccc([N+](=O)[O-])cc1 [4-Nitrobenzoic acid],1.01,0.971,1.08,1.33,–
CCCCCCCCC(=O)O [Nonanoic acid],0.743,0.854,0.901,0.975,–
NC(=O)N/N=C/c1ccc([N+](=O)[O-])o1 [Nitrofurazone],1.03,1.13,1.44,0.334,–
CCOC(=O)C(C)Oc1ccc(Oc2cnc3cc(Cl)ccc3n2)cc1 (stereo not drawn) [Quizalofop-ethyl],0.758,0.993,0.953,1.88,1.1
O=c1[nH]c2cc([N+](=O)[O-])c([N+](=O)[O-])cc2[nH]c1=O,1.01,1.02,1.09,1.96,1.11
"OCC(CO)(CBr)CBr [2,2-Bis(bromomethyl)-1,3-propanediol]",0.999,0.961,1.01,1.07,–
